Reference: PubChem BioAssay (EPA / NIEHS)
“And” between values parts separate entries of the source, which are not always exact repeats. Equal entries are not always repeated. Records with an inconclusive call do not appear. Some compounds were tested as several samples or in several runs, with calls that do not always agree. The source made the active and inactive calls. The calls were made as follows, unless noted: active = hit-call score of the fitted dose curve at least 0.9, where 1 is the maximum; inactive = score below 0.9.

Legend:
[1] = read-out: Monocyte Chemoattractant Protein-1 (MCP1), CCL2 (gene 6347); assay: BSK_SAg_MCP1: BioMAP Diversity Plus: SAg Assay for Monocyte Chemoattractant Protein-1 (MCP1) Biomarker Activity (AID 2283090); details: primary human HUVEC with PBMC; actives raise or lower the signal
Method in brief: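 Values derive from bidirectional fitting of ELISA-measured MCP1 against DMSO controls. Readings were taken 24 h after dosing human vascular endothelial cells co-cultured with peripheral blood mononuclear cells under superantigen stimulation.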

[2] = read-out: E-selectin (Homo sapiens) (UniProt P16581); assay: BSK_SAg_Eselectin: BioMAP Diversity Plus: SAg Assay for Eselectin Biomarker Activity (AID 2283091); details: primary human HUVEC with PBMC; actives raise or lower the signal
Method in brief: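 Co-culture: HUVEC + PBMC. Dose compound; 24 h. ELISA for E-selectin. Bidirectional fit vs DMSO.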

[3] = read-out: Monokine induced gamma interferon (MIG), CXCL9 (gene 4283); assay: BSK_SAg_MIG: BioMAP Diversity Plus: SAg Assay for Monokine induced gamma interferon (MIG) Biomarker Activity (AID 2283092); details: primary human HUVEC with PBMC; actives raise or lower the signal
Method in brief: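 Values reflect bidirectional fitting of ELISA-measured MIG against DMSO vehicle, taken 24 h after dosing of a co-culture of human umbilical vein endothelial cells and peripheral blood mononuclear cells.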

[4] = BSK_SAg_PBMCCytotoxicity: PBMC Cytotoxicity Assessment in the BioMAP Diversity Plus: SAg Assay (AID 2283093); details: primary human HUVEC with PBMC;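 also: PBMC viability measured as Alamar Blue reduction fluorescence at 546/580 nm; fitted both ways against DMSO so a hit may be loss or gain of signal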;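 as to AC50: PBMC superantigen activated with SEB plus TSST-1 one hour after compound addition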
Method in brief: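 Alamar Blue reduction (6 h, 546/580 nm) reports PBMC cytotoxicity after 90 h superantigen activation (SEB, TSST-1; 20 ng/mL final each) with 1 h compound pre-treatment. Gain or loss of signal fitted versus DMSO.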

[5] = read-out: Interleukin-8 (IL8), CXCL8 (gene 3576); assay: BSK_SAg_IL8: BioMAP Diversity Plus: SAg Assay for Interleukin-8 (IL8) Biomarker Activity (AID 2283094); details: primary human HUVEC with PBMC; actives raise or lower the signal
Method in brief: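 Chemicals were dosed onto a human endothelial–PBMC co-culture, and IL-8 was quantified by ELISA after 24 h. Both increases and decreases were fitted relative to DMSO.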

[6] = BSK_SAg_Proliferation: Cell Proliferation Assessment in the BioMAP Diversity Plus: SAg Assay (AID 2283095); details: primary human HUVEC with PBMC;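 also: relative cell number as total protein by SRB absorbance in sub-confluent culture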
Method in brief: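 Absorbance of sulforhodamine B at 560 nm reports total protein in a human vascular endothelial/PBMC co-culture after 96 h chemical exposure. Gain or loss of signal is fitted in both directions against DMSO.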

[7] = BSK_SAg_SRB: Viability Assessment in the BioMAP Diversity Plus: SAg Assay (AID 2283096); details: primary human HUVEC with PBMC;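 also: cells read one day after compound addition; hits may be either gain or loss of signal compared with DMSO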
Method in brief: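 This overt-cytotoxicity endpoint quantifies protein in human endothelial/PBMC co-cultures at 24 h using SRB absorbance (560 nm) after trichloroacetic acid fixation. Values reflect signal change from the DMSO negative control, fitted bidirectionally.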

[8] = molecular target: human CYP19A1, CYP19A1 (gene 1588) (UniProt P11511); assay: NVS_ADME_hCYP19A1: NovaScreen (NVS) CYP450-related Enzyme Activity (ADME) Assay for human CYP19A1 (AID 2283098; active = hit-call score of the fitted dose curve at least 0.9, where 1 is the maximum)
Method in brief: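 Compounds were first screened at 10 uM in duplicate against purified enzyme, with a fluorogenic substrate and fluorescence intensity detection after 0.5 h. Inhibition appears as reduced signal against acetonitrile control.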

[9] = molecular target: human CYP1A1, CYP1A1 (gene 1543) (UniProt P04798); assay: NVS_ADME_hCYP1A1: NovaScreen (NVS) CYP450-related Enzyme Activity (ADME) Assay for human CYP1A1 (AID 2283100; active = hit-call score of the fitted dose curve at least 0.9, where 1 is the maximum)
Method in brief: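 Recombinant hCYP1A1 + fluorogenic substrate, cell-free; 1 h; fluorescence read. Single-point 10 uM (duplicate) → concentration series, max 20 uM. Acetonitrile negative control.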

Measured: AC50

Chain of E-selectin (Homo sapiens) (P16581 whole entry, looked up): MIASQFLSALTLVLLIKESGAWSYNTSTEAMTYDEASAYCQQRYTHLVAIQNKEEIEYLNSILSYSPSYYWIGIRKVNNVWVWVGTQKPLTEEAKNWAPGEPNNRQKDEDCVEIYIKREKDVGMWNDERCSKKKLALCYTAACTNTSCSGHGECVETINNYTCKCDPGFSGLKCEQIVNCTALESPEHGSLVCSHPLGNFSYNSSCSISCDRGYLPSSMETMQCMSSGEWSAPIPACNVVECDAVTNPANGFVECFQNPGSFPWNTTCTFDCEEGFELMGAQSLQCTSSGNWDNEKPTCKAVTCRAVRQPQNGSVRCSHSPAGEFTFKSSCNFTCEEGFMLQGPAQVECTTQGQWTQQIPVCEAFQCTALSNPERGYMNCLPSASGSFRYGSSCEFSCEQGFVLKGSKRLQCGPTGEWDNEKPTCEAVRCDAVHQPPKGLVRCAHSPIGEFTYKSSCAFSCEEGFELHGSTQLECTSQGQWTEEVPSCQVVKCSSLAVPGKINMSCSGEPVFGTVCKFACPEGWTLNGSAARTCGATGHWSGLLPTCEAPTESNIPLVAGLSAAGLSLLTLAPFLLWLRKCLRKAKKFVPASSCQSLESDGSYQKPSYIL
Chain of human CYP1A1, CYP1A1 (gene 1543) (P04798 whole entry, looked up): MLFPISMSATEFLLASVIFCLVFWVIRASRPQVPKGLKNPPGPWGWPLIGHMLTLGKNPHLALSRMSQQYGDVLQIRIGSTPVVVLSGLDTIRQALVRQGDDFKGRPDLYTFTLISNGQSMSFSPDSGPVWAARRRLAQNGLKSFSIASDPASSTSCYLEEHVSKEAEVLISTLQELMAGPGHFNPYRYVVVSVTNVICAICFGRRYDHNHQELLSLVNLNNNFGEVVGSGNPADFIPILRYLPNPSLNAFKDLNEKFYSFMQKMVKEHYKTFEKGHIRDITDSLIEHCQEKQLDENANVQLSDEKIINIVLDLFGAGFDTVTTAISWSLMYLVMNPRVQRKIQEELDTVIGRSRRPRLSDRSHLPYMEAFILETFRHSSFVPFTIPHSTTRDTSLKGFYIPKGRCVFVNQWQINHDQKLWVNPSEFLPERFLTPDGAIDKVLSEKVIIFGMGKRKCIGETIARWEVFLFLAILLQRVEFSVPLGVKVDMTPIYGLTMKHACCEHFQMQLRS
Chain of human CYP19A1, CYP19A1 (gene 1588) (P11511 whole entry, looked up): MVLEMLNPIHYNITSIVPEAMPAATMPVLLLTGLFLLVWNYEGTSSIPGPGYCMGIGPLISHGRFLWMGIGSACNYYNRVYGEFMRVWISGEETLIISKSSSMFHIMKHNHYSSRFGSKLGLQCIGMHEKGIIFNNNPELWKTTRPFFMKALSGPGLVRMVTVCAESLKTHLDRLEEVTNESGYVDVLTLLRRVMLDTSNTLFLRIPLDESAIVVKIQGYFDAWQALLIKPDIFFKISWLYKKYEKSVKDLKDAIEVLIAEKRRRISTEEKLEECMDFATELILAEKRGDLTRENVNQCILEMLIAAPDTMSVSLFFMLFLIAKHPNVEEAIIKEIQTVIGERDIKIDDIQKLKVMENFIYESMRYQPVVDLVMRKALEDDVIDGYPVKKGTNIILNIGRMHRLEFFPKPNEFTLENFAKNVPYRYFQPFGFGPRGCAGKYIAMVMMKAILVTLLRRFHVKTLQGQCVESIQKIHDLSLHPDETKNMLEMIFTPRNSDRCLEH

O=C(O)c1nc(Cl)ccc1Cl
not listed: [8] | [9]
inactive: all other assays above

COc1nc(NC(C)C)nc(NC(C)C)n1
not listed: [8] | [9]
inactive: all other assays above

COc1cnc(OC)n2nc(NS(=O)(=O)c3c(OCC(F)F)cccc3C(F)(F)F)nc12
not listed: [8] | [9]
inactive: all other assays above

CCCCOC(=O)c1ccccc1C(=O)OCCCC
active: [2] 20 µM | [6] 29.2 µM and 31.4 µM
inactive: [1] | [2] | [3] | [4] | [5] | [7] | [8] | [9]

CC(Oc1ccc(Cl)cc1Cl)C(=O)O (stereo unspecified)
not listed: [8] | [9]
inactive: all other assays above

C=CCC1=C(C)[C@@H](OC(=O)[C@@H]2[C@@H](C=C(C)C)C2(C)C)CC1=O
active: [1] 33.2 µM | [2] 27.4 µM | [3] 38.9 µM | [4] 32.4 µM | [5] 25.3 µM | [6] 33.8 µM | [7] 29.2 µM

COC(=O)C=C(C)OP(=O)(OC)OC
not listed: [8] | [9]
inactive: all other assays above

COC(=O)c1ccccc1C(=O)OC
not listed: [8] | [9]
inactive: all other assays above

N#Cc1cc(Br)c(O)c(Br)c1
inactive: [1] | [2] | [3]
active: [4] 14.4 µM | [5] 30.5 µM | [6] 33.4 µM | [7] 20 µM

CCON=C(CC)C1=C(O)CC(c2c(C)cc(C)cc2C)CC1=O (stereo unspecified)
not listed: [8] | [9]
inactive: all other assays above

CC(C)(C)c1ccc(CSc2cnn(C(C)(C)C)c(=O)c2Cl)cc1
active: [1] 1.11 µM | [2] 0.148 µM | [4] 0.0975 µM | [5] 0.453 µM | [6] 6.61 µM | [7] 13.6 µM
inactive: [3]

Cc1cc(Cl)ccc1OCC(=O)O
not listed: [8] | [9]
inactive: all other assays above

CC(C)C1(C)N=C(c2nc3ccccc3cc2C(=O)O)NC1=O (stereo unspecified)
not listed: [8] | [9]
inactive: all other assays above

COc1nc(C)nc(NC(=O)NS(=O)(=O)c2ccccc2Cl)n1
not listed: [8] | [9]
inactive: all other assays above
